# About 2,000 (36%) of roughly 5,500 compounds were called active. Inconclusive results (about 18%) are left out. This is one part of the list. Values without a mark were called inactive. Cut-off read from the data, not from the text of the source: active = normalized growth mostly below about 0.91 (no sharp cut-off); inconclusive = no clear call, values can overlap the other calls; inactive = mostly above about 0.92.
# Test: chemical genetic growth profiling, strain panel (AID 1159580);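 note: tested at 20 µM; growth read once vehicle control cultures reached saturation at 30 °C; 1 = growth at the plate median or of vehicle wells; lower values mean less growth of the strain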
# Details: S. cerevisiae deletion strains, growth OD
compound,measurement,setting,value
CC(CC(O)C1OC1(C)C)[C@@H]1CCC2(C)C3=CCC4C(C)(C)C(=O)CCC4(C)C3CC[C@@]12C (some centres not stated),normalized growth,"locus YAL021C, strain ccr4, active compounds read low",0.986
same,normalized growth,"locus YAL026C, strain drs2, active compounds read low",0.997
same,normalized growth,"locus YAL030W, strain snc1, active compounds read low",1
same,normalized growth,"locus YBL061C, strain skt5, active compounds read low",1.02
same,normalized growth,"locus YBR009C, strain hhf1, active compounds read low",0.979
same,normalized growth,"locus YBR021W, strain FUR4, active compounds read low",0.993
same,normalized growth,"locus YBR023C, strain chs3, active compounds read low",1.01
same,normalized growth,"locus YBR171W, strain sec66, active compounds read low",0.999
same,normalized growth,"locus YBR229C, strain ROT2, active compounds read low",1.03
same,normalized growth,"locus YBR231C, strain swc5, active compounds read low",1.04
same,normalized growth,"locus YBR279W, strain paf1, active compounds read low",0.999
same,normalized growth,"locus YCL011C, strain gbp2, active compounds read low",1.01
same,normalized growth,"locus YCL016C, strain dcc1, active compounds read low",0.994
same,normalized growth,"locus YCL029C, strain bik1, active compounds read low",1.03
same,normalized growth,"locus YCL061C, strain MRC1, active compounds read low",0.994
same,normalized growth,"locus YCL069W, strain vba3, active compounds read low",0.995
same,normalized growth,"locus YCR088W, strain abp1, active compounds read low",1.01
same,normalized growth,"locus YDL005C, strain med2, active compounds read low",1.01
same,normalized growth,"locus YDL035C, strain GPR1, active compounds read low",0.952
same,normalized growth,"locus YDL040C, strain nat1, active compounds read low",1
same,normalized growth,"locus YDL074C, strain BRE1, active compounds read low",1.02
same,normalized growth,"locus YDL101C, strain DUN1, active compounds read low",1.04
same,normalized growth,"locus YDL134C, strain PPH21, active compounds read low",1.03
same,normalized growth,"locus YDL185W, strain tfp1, active compounds read low",1.03
same,normalized growth,"locus YDL192W, strain arf1, active compounds read low",1.03
same,normalized growth,"locus YDR001C, strain nth1, active compounds read low",0.984
same,normalized growth,"locus YDR069C, strain doa4, active compounds read low",1
same,normalized growth,"locus YDR101C, strain arx1, active compounds read low",1.02
same,normalized growth,"locus YDR137W, strain rgp1, active compounds read low",0.831 (active)
same,normalized growth,"locus YDR159W, strain sac3, active compounds read low",1.01
same,normalized growth,"locus YDR162C, strain NBP2, active compounds read low",1.04
same,normalized growth,"locus YDR195W, strain ref2",0.971
same,normalized growth,"locus YDR297W, strain sur2, active compounds read low",1
same,normalized growth,"locus YDR318W, strain mcm21, active compounds read low",1.04
same,normalized growth,"locus YDR334W, strain swr1, active compounds read low",0.997
same,normalized growth,"locus YDR335W, strain msn5, active compounds read low",0.993
same,normalized growth,"locus YDR388W, active compounds read low",1.03
same,normalized growth,"locus YDR392W, strain spt3, active compounds read low",1.02
same,normalized growth,"locus YDR502C, strain sam2, active compounds read low",1.03
same,normalized growth,"locus YEL003W, strain gim4, active compounds read low",1.01
same,normalized growth,"locus YEL037C, strain rad23, active compounds read low",1
same,normalized growth,"locus YEL061C, strain CIN8 (second series), active compounds read low",1
same,normalized growth,"locus YER015W, strain faa2, active compounds read low",1
same,normalized growth,"locus YER016W, strain bim1, active compounds read low",1
same,normalized growth,"locus YER110C, active compounds read low",1.03
same,normalized growth,"locus YER111C, strain swi4, active compounds read low",1.02
same,normalized growth,"locus YER155C, strain BEM2 (second series), active compounds read low",1.04
same,normalized growth,"locus YER155C, strain BEM2, active compounds read low",1.04
same,normalized growth,"locus YER167W, strain BCK2, active compounds read low",1.05
same,normalized growth,"locus YFR010W, strain ubp6, active compounds read low",0.997
same,normalized growth,"locus YGL078C, strain dbp3, active compounds read low",1.01
same,normalized growth,"locus YGL086W, strain mad1, active compounds read low",1.05
same,normalized growth,"locus YGL167C, strain pmr1, active compounds read low",0.999
same,normalized growth,"locus YGL173C, strain kem1, active compounds read low",1
same,normalized growth,"locus YGL227W, strain vid30, active compounds read low",0.998
same,normalized growth,"locus YGL240W, strain doc1, active compounds read low",1.02
same,normalized growth,"locus YGL248W, strain PDE1, active compounds read low",1.03
same,normalized growth,"locus YGL253W, strain hxk2, active compounds read low",0.994
same,normalized growth,"locus YGR135W, strain pre9, active compounds read low",1.04
same,normalized growth,"locus YGR229C, strain SMI1, active compounds read low",1.08
same,normalized growth,"locus YGR252W, strain gcn5, active compounds read low",1.17
same,normalized growth,"locus YHR013C, strain ard1, active compounds read low",1.03
same,normalized growth,"locus YHR027C, strain rpn1, active compounds read low",1
same,normalized growth,"locus YHR030C, strain SLT2, active compounds read low",1.03
same,normalized growth,"locus YHR079C, strain IRE1 (second series), active compounds read low",1.03
same,normalized growth,"locus YHR094C, strain hxt1, active compounds read low",1.04
same,normalized growth,"locus YHR129C, strain ARP1, active compounds read low",1.04
same,normalized growth,"locus YHR142W, strain chs7, active compounds read low",1
same,normalized growth,"locus YHR200W, strain rpn10, active compounds read low",1.03
same,normalized growth,"locus YIL066C, strain RNR3, active compounds read low",1.01
same,normalized growth,"locus YIL073C, strain SPO22, active compounds read low",1.1
same,normalized growth,"locus YIL125W, strain kgd1, active compounds read low",1.03
same,normalized growth,"locus YIR030C, strain dcg1, active compounds read low",1.03
same,normalized growth,"locus YJL092W, strain hpr5, active compounds read low",1
same,normalized growth,"locus YJL095W, strain BCK1 (second series), active compounds read low",1
same,normalized growth,"locus YJL095W, strain BCK1, active compounds read low",1.05
same,normalized growth,"locus YJL115W, strain asf1, active compounds read low",0.992
same,normalized growth,"locus YJL129C, strain trk1, active compounds read low",0.993
same,normalized growth,"locus YJL134W, strain LCB3, active compounds read low",1.04
same,normalized growth,"locus YJL154C, strain vps35, active compounds read low",1
same,normalized growth,"locus YJL164C, strain tpk1, active compounds read low",0.966
same,normalized growth,"locus YJL166W, strain qcr8, active compounds read low",0.988
same,normalized growth,"locus YJL168C, strain set2, active compounds read low",1.04
same,normalized growth,"locus YJL187C, strain SWE1 (second series), active compounds read low",1.03
same,normalized growth,"locus YJL187C, strain SWE1, active compounds read low",0.995
same,normalized growth,"locus YKL068W, active compounds read low",1.01
same,normalized growth,"locus YKL160W, strain elf1, active compounds read low",0.993
same,normalized growth,"locus YKR001C, strain vps1, active compounds read low",1.07
same,normalized growth,"locus YKR026C, strain gcn3, active compounds read low",1.01
same,normalized growth,"locus YKR091W, strain srl3, active compounds read low",0.996
same,normalized growth,"locus YLL001W, strain dnm1, active compounds read low",0.949
same,normalized growth,"locus YLL026W, active compounds read low",0.998
same,normalized growth,"locus YLL041C, strain sdh2, active compounds read low",0.998
same,normalized growth,"locus YLR027C, strain aat2, active compounds read low",0.993
same,normalized growth,"locus YLR039C, strain RIC1, active compounds read low",1.09
same,normalized growth,"locus YLR058C, strain SHM2, active compounds read low",1.04
same,normalized growth,"locus YLR102C, strain apc9, active compounds read low",1.04
same,normalized growth,"locus YLR221C, strain rsa3, active compounds read low",1.03
same,normalized growth,"locus YLR258W, strain gsy2, active compounds read low",1.01
same,normalized growth,"locus YLR262C, strain YPT6 (second series), active compounds read low",0.768 (active)
same,normalized growth,"locus YLR262C, strain YPT6, active compounds read low",1.02
same,normalized growth,"locus YLR268W, strain sec22, active compounds read low",1.04
same,normalized growth,"locus YLR320W, strain mms22, active compounds read low",1.03
same,normalized growth,"locus YLR330W, strain CHS5, active compounds read low",1.04
same,normalized growth,"locus YLR342W, strain FKS1, active compounds read low",1.02
same,normalized growth,"locus YLR357W, strain rsc2, active compounds read low",1.02
same,normalized growth,"locus YLR370C, strain arc18, active compounds read low",1.01
same,normalized growth,"locus YLR371W, strain rom2, active compounds read low",1.04
same,normalized growth,"locus YLR384C, strain iki3, active compounds read low",1
same,normalized growth,"locus YLR418C, strain cdc73, active compounds read low",1.09
same,normalized growth,"locus YML016C, strain PPZ1, active compounds read low",1.05
same,normalized growth,"locus YML032C, strain rad52, active compounds read low",1.04
same,normalized growth,"locus YML120C, strain ndi1, active compounds read low",0.995
same,normalized growth,"locus YML124C, strain tub3, active compounds read low",1.03
same,normalized growth,"locus YMR058W, strain fet3, active compounds read low",1.01
same,normalized growth,"locus YMR078C, strain ctf18, active compounds read low",1.05
same,normalized growth,"locus YMR125W, strain sto1, active compounds read low",1
same,normalized growth,"locus YMR129W, active compounds read low",1
same,normalized growth,"locus YMR205C, strain PFK2, active compounds read low",0.943
same,normalized growth,"locus YMR223W, strain ubp8, active compounds read low",1.03
same,normalized growth,"locus YMR231W, strain pep5, active compounds read low",0.98
same,normalized growth,"locus YMR307W, strain GAS1, active compounds read low",1.07
same,normalized growth,"locus YNL067W, strain RPL9B, active compounds read low",1.03
same,normalized growth,"locus YNL071W, strain lat1, active compounds read low",0.996
same,normalized growth,"locus YNL153C, strain GIM3, active compounds read low",1.01
same,normalized growth,"locus YNL209W, strain ssb2, active compounds read low",1
same,normalized growth,"locus YNL233W, strain BNI4, active compounds read low",1.03
same,normalized growth,"locus YNL248C, strain rpa49, active compounds read low",0.959
same,normalized growth,"locus YNL250W, strain rad50, active compounds read low",1.04
same,normalized growth,"locus YNL271C, strain bni1, active compounds read low",1.03
same,normalized growth,"locus YNL298W, strain CLA4, active compounds read low",1.02
same,normalized growth,"locus YNL307C, strain MCK1, active compounds read low",1.03
same,normalized growth,"locus YNL322C, strain KRE1 (second series), active compounds read low",0.989
same,normalized growth,"locus YNR049C, strain mso1, active compounds read low",0.995
same,normalized growth,"locus YNR052C, strain pop2, active compounds read low",1.04
same,normalized growth,"locus YOL006C, strain TOP1, active compounds read low",1.09
same,normalized growth,"locus YOL012C, strain htz1",1.47
same,normalized growth,"locus YOL147C, strain pex11, active compounds read low",1.05
same,normalized growth,"locus YOR001W, strain rrp6, active compounds read low",0.983
same,normalized growth,"locus YOR061W, strain CKA2, active compounds read low",1.03
same,normalized growth,"locus YOR069W, strain VPS5, active compounds read low",1.03
same,normalized growth,"locus YOR070C, strain gyp1, active compounds read low",1.02
same,normalized growth,"locus YOR080W, strain dia2, active compounds read low",1.01
same,normalized growth,"locus YOR083W, strain WHI5, active compounds read low",0.994
same,normalized growth,"locus YOR106W, strain vam3, active compounds read low",0.982
same,normalized growth,"locus YOR136W, strain idh2, active compounds read low",1.03
same,normalized growth,"locus YOR144C, strain elg1, active compounds read low",1.04
same,normalized growth,"locus YOR184W, strain ser1, active compounds read low",0.955
same,normalized growth,"locus YOR265W, strain rbl2, active compounds read low",0.999
same,normalized growth,"locus YOR270C, strain vph1, active compounds read low",0.877
same,normalized growth,"locus YOR290C, strain snf2, active compounds read low",0.946
same,normalized growth,"locus YOR316C, strain cot1, active compounds read low",1.02
same,normalized growth,"locus YPL051W, strain arl3, active compounds read low",1.03
same,normalized growth,"locus YPL078C, strain atp4, active compounds read low",0.966
same,normalized growth,"locus YPL106C, strain sse1, active compounds read low",1.1
same,normalized growth,"locus YPL240C, strain hsp82, active compounds read low",1.01
same,normalized growth,"locus YPL241C, strain CIN2, active compounds read low",1.05
same,normalized growth,"locus YPR119W, strain clb2, active compounds read low",1.04
same,normalized growth,"locus YPR141C, strain kar3, active compounds read low",1.05
same,normalized growth,"locus YPR163C, strain tif3, active compounds read low",1.04
same,normalized growth,"locus YPR167C, strain met16, active compounds read low",1.03
same,normalized growth,"strain wtn01, active compounds read low",1.02

# Source: PubChem BioAssay AID1159580 (chemical genetic matrix, 2015)
